FMDV antiviral: antivirals against foot and mouth disease virus; FMDV antiviral cell-based qHTS; Potency, µM (doses to about 57.9 µM), most hits filed as inhibitors; hit rate 1.2% among 410,000; AID 1159524; calls by dose curve; tested in HEK293T cells; note: read-out not given here; nearly all actives have a fitted effect of over 45% in size
AmpC detergent: AmpC beta-lactamase inhibition with detergent present | AID 485294 | AmpC hydrolysis of nitrocefin, absorbance 480 nm, 0.01% Triton | Potency, µM (doses to about 114 µM), most hits filed as inhibitors | P00811 | hit rate 0.041% among 370,000; note: nearly all actives have a fitted effect of over 25% in size
Target sequence (P00811 whole entry, looked up): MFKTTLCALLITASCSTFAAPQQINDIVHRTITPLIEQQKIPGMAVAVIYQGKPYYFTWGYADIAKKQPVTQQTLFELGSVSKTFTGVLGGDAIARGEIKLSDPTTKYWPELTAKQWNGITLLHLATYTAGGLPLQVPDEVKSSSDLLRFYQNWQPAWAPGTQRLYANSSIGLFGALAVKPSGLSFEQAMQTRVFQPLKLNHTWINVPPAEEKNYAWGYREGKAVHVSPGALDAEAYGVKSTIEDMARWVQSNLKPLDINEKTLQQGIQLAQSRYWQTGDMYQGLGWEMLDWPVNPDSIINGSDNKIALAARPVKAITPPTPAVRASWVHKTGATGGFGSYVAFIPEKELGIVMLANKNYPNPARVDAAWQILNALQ
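AmpC (5.3 nM in the dispensed reagent) in 20 mM phosphate pH 7.0 with 0.01% (detergent screen) or 0.0001% Triton X-100 was preincubated with compounds for 15 min at room temperature. Nitrocefin was then added from an 800 uM solution, and hydrolysis was followed at 480 nm.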
AMA1-RON2 inh: disrupts binding of P. falciparum AMA1 to RON2; AlphaScreen AMA1-biotinylated RON2 peptide binding; Potency, µM (series often up to 58.2 µM), usual class: inhibitors; hit rate 0.2% among 360,000; AID 720542; note: nearly all actives have a fitted effect of over 45% in size
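AMA1 (3D7) with his tag at 25 nM final met compounds first, then biotinylated RON2 peptide at 25 nM; detection used donor plus acceptor beads, 10 µg/mL apiece, read by AlphaScreen after 30 min at room temperature.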
AmpC no deterg: blocks E. coli AmpC beta-lactamase in detergent-free assay; P00811; AmpC nitrocefin hydrolysis, absorbance 480 nm, 0.0001% Triton; Potency, µM (doses to about 57.1 µM), usual class: inhibitors; hit rate 0.52% among 330,000; AID 485341; note: nearly all actives have a fitted effect of over 20% in size
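20 mM phosphate pH 7.0 + 0.01% (detergent screen) or 0.0001% Triton X-100; 5.3 nM AmpC reagent; cpd preinc 15 min RT; nitrocefin (800 uM stock) to start; A480 q20 s × 4 min; Activity was normalised to no-enzyme and no-compound control wells.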
Sm TGR block: S. mansoni TGR enzyme inhibition. Q962Y6. purified TGR, DTNB reduction, TNB absorbance 405 nm. Potency, µM (series often up to 114 µM), usual class: inhibitors. hit rate 3% among 360,000. AID 485364; note: nearly all actives have a fitted effect of over 60% in size
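First, TGR (20 nM dispensed) and NADPH were mixed with compound. Second, a 15 min room-temperature incubation followed. Third, further NADPH and then DTNB were added to start the reaction. Finally, TNB absorbance was monitored kinetically.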
A number is an active result; i = inactive; ? = inconclusive; nt = no result given; [ ] = dose if it differs, or a comment. In the library only some 4.1% were active in any assay of this set; here they are far more common. Unless noted, calls come from the whole dose curve; as a rule, active = well fitted curve in the direction sought with a large enough effect; inconclusive = small, poorly fitted or top-dose-only effect, or another doubt; inactive = no such curve, though single readings can be large; an effect the other way counts as inactive or inconclusive.

SMILES | FMDV antiviral | AmpC detergent | AMA1-RON2 inh | AmpC no deterg | Sm TGR block
O=C(O)C[C@@H]1C(=O)O[C@@H]2C(COC(=O)c3cc(O)c(O)c(O)c3)O[C@@H](OC(=O)c3cc(O)c(O)c(O)c3)[C@@H](OC(=O)c3cc(O)c(O)c4c3[C@H]1[C@H](O)C(=O)O4)[C@H]2OC(=O)c1cc(O)c(O)c(O)c1 (some centres undefined) | nt | i | nt | i | 16µM
COc1cccc(N2CCN(c3ncnc4c3cnn4-c3ccc(C)cc3C)CC2)c1 | 4µM | i | i | i | i
COc1cc(CN2CCN(CCCc3ccccc3)C(CCO)C2)cc(OC)c1O (centres undefined) | i | i | i | i | 20µM
O=C(CSc1cn(CCNC(=O)c2c(F)cccc2F)c2ccccc12)Nc1ccc2c(c1)OCCO2 | i | i | nt | nt | i
N#CC1(C#N)CC(C=O)=C(N)C1(C#N)CC(=O)c1ccc(F)cc1 (centres undefined) | i | ? | i | i | 20µM
Cc1nc(NCc2cnn(C)c2C)sc1-c1ccn(CC2COc3ccccc3O2)n1 (centres undefined) | i | nt | nt | nt | nt
O=C1C2=C(CCCC2)C(=O)N1c1cccc(OCCBr)c1 | i | i | i | i | 45µM
O=C(CCCN1C(=O)c2cccc3cccc(c23)C1=O)N1CCN(c2ccc(F)cc2)CC1 | 22µM | i | i | i | i
CCOCC(=O)Nc1ccc(S(=O)(=O)Nc2nccs2)cc1 | i | i | i | i | i
CCOc1ccc(C(=O)Nc2ccc(S(=O)(=O)N3CCCCC3c3cccnc3)cc2)cc1 (centres undefined) | 31.6µM | i | nt | nt | i
CCOC(=O)C1CCN(c2ncnc3nc[nH]c23)CC1 | i | i | i | i | i
CCOc1ccccc1CNC(=O)CN1C(=O)C2CCCCN2c2ccc(C(=O)N(C)C)cc21 (centres undefined) | i | i | nt | nt | i
Cc1ccc(C)c(NC(=O)c2ccc3c(c2)CCCN3S(C)(=O)=O)c1 | i | i | nt | nt | i
Cc1ccc(S(=O)(=O)N2C[C@H]3n4c(=O)ccc(=O)n4C[C@H](OC(=O)NCc4ccccc4F)[C@@]3(O)C2)cc1 | 20µM | nt | i | nt | nt
Cc1ccccc1C(=O)N1CCN(c2ncnc3c2cnn3-c2ccccc2)CC1 | 20µM | ? | i | i | i
CC(NC(=O)C1CC1)c1nnc2n1CCN(Cc1cccc(F)c1F)CC2 (centres undefined) | i | nt | nt | nt | nt
CCOC(=O)C(=Cc1cc(=O)c(OC)co1)C(=O)OCC | 8.9µM | i | i | i | ?
CCN(CC)CCN(C(=O)c1ccc(N2C(=O)CCC2=O)cc1)c1nc2cc3c(cc2s1)OCCO3 | i | i | i | i | 44.7µM
CCOc1ccc(CNC(=O)Cn2nc(C)c3sc4ccccc4c3c2=O)cc1 | i | i | nt | nt | i
CCCc1cc(=O)[nH]c(SCC(=O)Nc2nc(-c3ccccc3)cs2)n1 | i | i | i | 13µM | i
CCN(CC)C(=O)c1sc(NC(=O)Cc2cccs2)c(C#N)c1C | i | ? | ? | i | i
Cc1ccc(N2CC(NC(=O)C3CCCCC3)CC2=O)cc1 (centres undefined) | i | i | nt | nt | i
Cc1nc2ccc(C(=O)N3CCOc4ccc(CN5CCOCC5)cc4C3)cc2nc1C | i | nt | nt | nt | nt
CCCn1c(CCC(=O)Nc2cc(C(=O)OC)cc(C(=O)OC)c2)nc2cccnc21 | i | i | nt | nt | i
S=C(NCc1cccnc1)Nc1ccc(Cl)cc1 | i | i | i | i | 40µM
SMILES | FMDV antiviral | AmpC detergent | AMA1-RON2 inh | AmpC no deterg | Sm TGR block
O=C(C1=C[C@@H](c2ccccc2)C[C@@H](OCc2ccc(CO)cc2)O1)N1CCN(Cc2ccc3c(c2)OCO3)CC1 | i | i | i | i | i
CC(C)OCCCNC(=O)CCCn1c(SCC(=O)c2ccc(F)cc2)nc2c(sc3ccccc32)c1=O | i | i | nt | nt | i
CCC1CN(CCNC(=O)c2ccccc2-n2cccn2)Cc2cc(OC)ccc2O1 (centres undefined) | i | nt | nt | nt | nt
CN(C)c1ccc(C=c2c3ccccc3n3c2cc(-c2ccccc2)[n+]3C)cc1 | 16µM | nt | 32µM | nt | nt
CC(C)CN(CCOc1cccc(N2C(=O)C3=C(CCCC3)C2=O)c1)CC(C)C | ? | i | i | i | i
COc1ccc(Cn2c(SCc3ccc(C(=O)NCc4ccc(C)cc4)cc3)nc3cccnc32)cc1 | i | i | nt | nt | i
C=CCOC(=O)C1=C(C)NC(SCC(=O)Nc2ccc(C)c(Cl)c2)=C(C#N)C1c1ccco1 (centres undefined) | i | ? | i | 7.94µM | i
Cc1ccc(-c2ccc(/C=N/NC(=S)Nc3ccccc3)o2)cc1[N+](=O)[O-] | ? | i | i | 3.5µM | i
CCc1ccc(S(=O)(=O)Nc2cc(SCC(=O)O)c(O)c3ccccc23)cc1 | ? | ? | ? | i | 6.31µM
Cc1ccc(NC(=O)CC2Oc3ccccc3NC2=O)cc1C (centres undefined) | i | i | nt | nt | i
CC(=O)c1ccc(-n2c(CCC(=O)O)ccc2-c2ccc(Cl)cc2)cc1 | i | i | i | i | i
C#CCN(C[C@@H]1[C@@H](OC(=O)NCC2CCCCC2)[C@@H](OC(=O)NCC2CCCCC2)Cn2c(=O)ccc(=O)n21)S(=O)(=O)c1ccc(C)cc1 | 10µM | nt | i | nt | nt
CCC(c1nnnn1CCc1ccccc1)N(Cc1ccco1)Cc1cc2cccc(C)c2[nH]c1=O (centres undefined) | i | ? | i | i | i
CC(=O)N1CCc2cc(CNC(=O)Nc3ccc(Br)c(C)c3)ccc21 | i | i | nt | nt | i
CCOc1ccc(N2C(=O)CC(NCCNc3ccc([N+](=O)[O-])cn3)C2=O)cc1 (centres undefined) | i | i | i | i | 7.08µM
Cc1ccc(-c2cc(-c3ccc(F)cc3)c(C#N)c(N)n2)o1 | i | i | i | ? | 20µM
COc1cccc(/C=C/C2=CC(C)(C)NC(=S)N2)c1 | i | i | i | i | nt
O=[N+]([O-])c1ccccc1Nc1c2ccccc2nc2ccccc12 | i | i | i | i | nt
N#CCCN(C(=O)CCl)c1cccc(Cl)c1 | ? | i | i | i | 7.1µM
CC(NC(=O)Nc1ccc(Cl)cc1)c1ccc2c(c1)OCO2 (centres undefined) | i | ? | i | 8.9µM | i
COc1cccc(CN2CCN(Cc3ccc(C)o3)CC2CCO)c1 (centres undefined) | i | i | i | i | 35.5µM
CCc1ccccc1NC(=O)Cn1c(=O)n(CCCS(=O)(=O)C2CCCCC2)c(=O)c2ccccc21 | i | i | nt | nt | ?
Cc1ccc(-c2c(CN3CCN(c4cccc(C)c4)C(C)C3)csc2C)cc1 (centres undefined) | ? | i | nt | nt | i
O=C(/C=C/Sc1ccc(C(F)(F)F)cn1)c1ccccc1 | i | i | i | i | 89.1µM
C/C=C/C=C\C(=O)Nc1cccc(C2=NOC3(C2)C[C@H](C(N)=O)N(C(=O)CC#N)C3)c1 (some centres undefined) | i | i | i | i | 2µM
SMILES | FMDV antiviral | AmpC detergent | AMA1-RON2 inh | AmpC no deterg | Sm TGR block
CN(C)C(CNC(=O)c1cccc(S(=O)(=O)N2CC3(C)CC2CC(C)(C)C3)c1)c1ccco1 (centres undefined) | i | ? | i | i | 25.1µM
CC(C)(O)C#Cc1ccc([C@@H]2C[C@H]3CN(c4ccccc4)C(=O)[C@]34CCCN24)s1 | i | i | ? | i | i
O=C(NCc1ccc2c(c1)CCN2C(=O)c1ccc(Cl)cc1)c1ccco1 | i | i | nt | nt | i
NC(=O)C1CCN(C2CC(=O)N(Cc3cccs3)C2=O)CC1 (centres undefined) | i | i | i | i | 35.5µM
CCOc1ccccc1C1CC(=O)Nc2c1c(=O)n(C)c1ncnn21 (centres undefined) | i | i | nt | nt | i
CCc1cnc2c(c1SCC(=O)c1ccc(Cl)cc1)c(=O)n(C)c(=O)n2C | i | i | nt | nt | i
Oc1c(Cl)cc(Cl)cc1C1=NNC(c2ccc(Cl)cc2)C1 (centres undefined) | i | i | i | ? | 3.2µM
COc1cccc(COC(=O)c2cc(S(=O)(=O)N3CCOCC3)ccc2Cl)c1OC | i | nt | i | nt | nt
Cc1cc(Nc2cccc(Cl)c2)c2ccccc2n1 | ? | i | i | i | i
